Assay outcomes (PubChem)
C diff HTS: C. difficile growth inhibitors, primary screen, HTS. Clostridium difficile clinical isolate growth, OD600, 24 h; stronger effect = lower value. growth activity, negative = inhibition, % at 16 µg/mL (by protocol). AID 1259249, 2017. hit rate 0.25% among 86,000;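 active means mean growth activity at or below -80% and every replicate also at or below -80%; inconclusive means mean at or below -80% but some replicate above -80%; inactive means mean growth activity above -80%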
T cruzi growth-1: T. cruzi intracellular proliferation inhibitors, primary screen, cell-based, beta-gal Tulahuen parasites, NIH3T3 host, luminescence | hit rate 5.9% among 77,000 | T. cruzi beta-gal in NIH3T3, GalScreen luminescence, 90 h | inhibition, % at 8.34 µM;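 active means mean inhibition above about 93%, with at least 55% of replicates each passing it, limit read from the data, passing the limit was not always enough; inconclusive means only one of those two conditions holds; inactive means neither condition holds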
Pf Dd2 growth: P. falciparum Dd2 growth inhibitors, primary screen, SYBR Green fluorescence, single dose replicates | 72 h; stronger effect = lower value | activity change, % at 10 µM | hit rate 2.3% among 94,000 | AID 1159554, 2015; in the data active means activity change below about -80%; inconclusive means no clear call, values can overlap the other calls
T cruzi growth-2: T. cruzi intracellular proliferation inhibitors, confirmation, cell-based, NIH3T3 host, beta-gal parasite, luminescence, cherry-pick. shares compounds with T cruzi growth-1. T. cruzi beta-gal in NIH3T3, GalScreen luminescence, 90 h. inhibition, % at 8.35 µM. hit rate 72% among 5,600;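 active means mean replicate inhibition above about 95% and at least 55% of replicates individually reaching it, limit read from the data; inconclusive means only one of the two criteria is met; inactive means neither criterion is met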
T cruzi growth-3: inhibitors of intracellular T. cruzi replication, confirmation, NIH3T3 host cells, beta-gal parasites, cherry-pick, set 2. inhibition, % at 2.09 µM. hit rate 21% among 5,600. T. cruzi beta-gal in NIH3T3, GalScreen luminescence, 90 h. shares compounds with T cruzi growth-1;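 active means mean inhibition above about 95%, with at least 55% of replicates also reaching it, limit read from the data; inconclusive means meets just one of the two conditions; inactive means meets neither condition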
NIH3T3 tox: cytotoxicity in mouse NIH/3T3 fibroblasts, confirmation, cytotoxicity control for T. cruzi proliferation inhibitor project, cell-based, cherry-pick, single point; shares compounds with T cruzi growth-1; NIH/3T3 viability, CellTiter-Glo ATP luminescence, 90 h; hit rate 14% among 5,600; cytotoxicity (signal decrease), % at 8.35 µM;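 active means mean signal decrease across replicates above about 35% based on untreated-well scatter, with enough replicates individually passing, limit read from the data; inconclusive means no rule stated though some were filed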
NIH3T3 tox 2: NIH/3T3 fibroblast cytotoxicity, confirmation, cytotoxicity control, cell-based, cherry-pick, single point, set 2 | shares compounds with T cruzi growth-1 | NIH/3T3 viability, CellTiter-Glo ATP luminescence, 90 h | inhibition, % at 24.9 µM | hit rate 56% among 5,600;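 active means mean loss of cell viability signal at or above a set limit, and enough replicates individually reaching it; inconclusive means meets only the mean limit or only the replicate share; inactive means meets neither condition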
A number is an active result. Most compounds without a hit are left out; they make up all but 6.7% or so of the library.

C[C@H](CO)N1C[C@H](C)[C@@H](CN(C)Cc2ccc(C(F)(F)F)cc2)Oc2ccc(NC(=O)Cc3cn(C)c4ccccc34)cc2C1=O was read as C diff HTS inactive, T cruzi growth-1 118, Pf Dd2 growth inactive, T cruzi growth-2 107, T cruzi growth-3 inactive, NIH3T3 tox inactive and NIH3T3 tox 2 inactive.
O=C(C[C@@H]1C[C@H]2c3cc(NC(=O)Cc4ccncc4)ccc3O[C@H]2[C@@H](CO)O1)NCc1cccnc1 was read as C diff HTS inactive, T cruzi growth-1 inactive and Pf Dd2 growth inactive.
Screening C[C@@H]1CCCCO[C@H](CN(C)C(=O)Nc2ccc(C(F)(F)F)cc2)[C@H](C)CN([C@@H](C)CO)C(=O)c2cc(NC(=O)c3ccccc3)ccc2O1 returned C diff HTS inactive, T cruzi growth-1 inactive and Pf Dd2 growth inactive.
`Cc1noc(C)c1NC(=O)N(C)C[C@H]1Oc2ccc(NS(=O)(=O)c3cn(C)cn3)cc2CC(=O)N([C@H](C)CO)C[C@@H]1C` gave C diff HTS inactive, T cruzi growth-1 inactive and Pf Dd2 growth inactive.
For C[C@@H]1CN([C@@H](C)CO)C(=O)c2cc(NC(=O)Nc3ccc(C(F)(F)F)cc3)ccc2O[C@@H](C)CCCCO[C@@H]1CN(C)C(=O)Nc1ccc2c(c1)OCO2 the results were C diff HTS inactive and Pf Dd2 growth inactive.
COc1ccc(C#Cc2cnc3c(c2)C(=O)N([C@H](C)CO)C[C@H](C)[C@H](CN(C)C(=O)Nc2cccc(OC)c2)O3)cc1 was read as C diff HTS inactive, T cruzi growth-1 inactive and Pf Dd2 growth inactive.
C[C@@H]1CN([C@@H](C)CO)S(=O)(=O)c2ccc(Br)cc2O[C@H]1CN(C)S(=O)(=O)c1ccc(F)cc1 was read as C diff HTS inactive, T cruzi growth-1 100.4, Pf Dd2 growth inactive, T cruzi growth-2 105.9, T cruzi growth-3 inactive, NIH3T3 tox inactive and NIH3T3 tox 2 77.7.
Screening COc1ccc(C#Cc2ccc([C@H]3[C@H]4CN(C(=O)Nc5ccccc5F)CCCCN4[C@H]3CO)cc2)cc1 returned C diff HTS inactive, T cruzi growth-1 120, Pf Dd2 growth inactive, T cruzi growth-2 106, T cruzi growth-3 inactive, NIH3T3 tox inactive and NIH3T3 tox 2 33.
`C[C@@H]1CCCCO[C@@H](CN(C)S(=O)(=O)c2cccs2)[C@@H](C)CN([C@@H](C)CO)C(=O)c2cc(NC(=O)Nc3ccc4c(c3)OCO4)ccc2O1` gave C diff HTS inactive, T cruzi growth-1 inactive and Pf Dd2 growth inactive.
Screening CC(C)CC#Cc1ccc2c(c1)O[C@@H](CN(C)Cc1ccccc1F)[C@@H](C)CN([C@H](C)CO)S2(=O)=O returned T cruzi growth-1 inconclusive, Pf Dd2 growth inactive, T cruzi growth-2 97, T cruzi growth-3 108, NIH3T3 tox inactive and NIH3T3 tox 2 105.
`C[C@@H]1CCCCO[C@H](CN(C)C(=O)Nc2ccccc2)[C@H](C)CN([C@@H](C)CO)C(=O)c2cc(NC(=O)Nc3ccccc3)ccc2O1` gave C diff HTS inactive, T cruzi growth-1 inactive and Pf Dd2 growth inactive.
COCC#Cc1ccc2c(c1)O[C@@H](CN(C)Cc1cccnc1)[C@H](C)CN([C@H](C)CO)S2(=O)=O was read as C diff HTS inactive, T cruzi growth-1 inactive and Pf Dd2 growth inactive.
C/C=C/c1ccc([C@H]2[C@@H](CO)N3CCCCN(S(=O)(=O)c4ccccc4)C[C@@H]23)cc1 was read as C diff HTS inactive, T cruzi growth-1 102, Pf Dd2 growth inactive, T cruzi growth-2 100, T cruzi growth-3 inactive, NIH3T3 tox inactive and NIH3T3 tox 2 inactive.
`C[C@H](CO)N1C[C@H](C)[C@@H](CN(C)CC2CCCCC2)Oc2ccc(NS(=O)(=O)c3ccc(Cl)cc3)cc2CC1=O` gave C diff HTS inactive, T cruzi growth-1 inactive and Pf Dd2 growth inactive.
C[C@@H]1CN([C@H](C)CO)C(=O)c2cc(NC(=O)NC3CCCCC3)ccc2O[C@@H](C)CCCCO[C@H]1CN(C)C(=O)Nc1ccc2c(c1)OCO2 was read as C diff HTS inactive, T cruzi growth-1 inactive and Pf Dd2 growth inactive.
Screening CC(C)CC#Cc1ccc2c(c1)O[C@@H](CN(C)Cc1ccccn1)[C@H](C)CN([C@@H](C)CO)S2(=O)=O returned C diff HTS inactive, T cruzi growth-1 131, Pf Dd2 growth inactive, T cruzi growth-2 109, T cruzi growth-3 inactive, NIH3T3 tox inactive and NIH3T3 tox 2 103.
Screening COc1cccc(S(=O)(=O)N(C)C[C@H]2OCc3ccccc3-c3ccccc3C(=O)N([C@@H](C)CO)C[C@@H]2C)c1 returned C diff HTS inactive, T cruzi growth-1 inactive and Pf Dd2 growth inactive.
`C[C@@H]1CCCCO[C@@H](CN(C)Cc2ccncc2)[C@@H](C)CN([C@@H](C)CO)C(=O)c2cc(NS(=O)(=O)c3ccccc3)ccc2O1` gave C diff HTS inactive, T cruzi growth-1 inactive and Pf Dd2 growth inactive.
`Cc1ccc(S(=O)(=O)Nc2ccc3c(c2)C(=O)N([C@@H](C)CO)C[C@H](C)[C@H](CN(C)Cc2ccc4c(c2)OCO4)OCCCC[C@H](C)O3)cc1` gave C diff HTS inactive, T cruzi growth-1 inactive and Pf Dd2 growth inactive.
COc1cccc(CN(C)C[C@H]2OCc3ccccc3-c3ccccc3C(=O)N([C@@H](C)CO)C[C@H]2C)c1 was read as C diff HTS inactive, T cruzi growth-1 inconclusive, Pf Dd2 growth inactive, T cruzi growth-2 inactive, T cruzi growth-3 inactive, NIH3T3 tox inactive and NIH3T3 tox 2 inactive.
For C[C@H]1CN([C@@H](C)CO)S(=O)(=O)c2ccc(Br)cc2O[C@@H]1CN(C)S(=O)(=O)c1ccc(F)cc1 the results were T cruzi growth-1 inactive and Pf Dd2 growth inactive.
Screening C[C@H](CO)N1C[C@H](C)[C@H](CN(C)C(=O)NC2CCCCC2)Oc2ccc(NC(=O)CCN3CCOCC3)cc2CC1=O returned C diff HTS inactive, T cruzi growth-1 inactive and Pf Dd2 growth inactive.
Screening O=C(C[C@H]1CC[C@H]2[C@@H](COC[C@@H](O)CN2Cc2cccc(C(F)(F)F)c2)O1)NCc1ccc(Cl)cc1 returned C diff HTS inactive, T cruzi growth-1 125.2, Pf Dd2 growth inactive, T cruzi growth-2 inactive, T cruzi growth-3 inactive, NIH3T3 tox inactive and NIH3T3 tox 2 86.7.
